Assay outcomes as filed in PubChem.
AHR act – AHR activators, primary screen, cell-based, luminescence, luciferase reporter, human | Aryl hydrocarbon receptor (Homo sapiens), P35869 | AHR-responsive luciferase reporter cells | activation, % at 5 µM | AID 2796, 2010 | actives 2.5% (n = 320,000); in the data active = activation above about 47%;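 note: 0% = vehicle wells and 100% = reference agonist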
Target sequence (P35869 whole entry, looked up): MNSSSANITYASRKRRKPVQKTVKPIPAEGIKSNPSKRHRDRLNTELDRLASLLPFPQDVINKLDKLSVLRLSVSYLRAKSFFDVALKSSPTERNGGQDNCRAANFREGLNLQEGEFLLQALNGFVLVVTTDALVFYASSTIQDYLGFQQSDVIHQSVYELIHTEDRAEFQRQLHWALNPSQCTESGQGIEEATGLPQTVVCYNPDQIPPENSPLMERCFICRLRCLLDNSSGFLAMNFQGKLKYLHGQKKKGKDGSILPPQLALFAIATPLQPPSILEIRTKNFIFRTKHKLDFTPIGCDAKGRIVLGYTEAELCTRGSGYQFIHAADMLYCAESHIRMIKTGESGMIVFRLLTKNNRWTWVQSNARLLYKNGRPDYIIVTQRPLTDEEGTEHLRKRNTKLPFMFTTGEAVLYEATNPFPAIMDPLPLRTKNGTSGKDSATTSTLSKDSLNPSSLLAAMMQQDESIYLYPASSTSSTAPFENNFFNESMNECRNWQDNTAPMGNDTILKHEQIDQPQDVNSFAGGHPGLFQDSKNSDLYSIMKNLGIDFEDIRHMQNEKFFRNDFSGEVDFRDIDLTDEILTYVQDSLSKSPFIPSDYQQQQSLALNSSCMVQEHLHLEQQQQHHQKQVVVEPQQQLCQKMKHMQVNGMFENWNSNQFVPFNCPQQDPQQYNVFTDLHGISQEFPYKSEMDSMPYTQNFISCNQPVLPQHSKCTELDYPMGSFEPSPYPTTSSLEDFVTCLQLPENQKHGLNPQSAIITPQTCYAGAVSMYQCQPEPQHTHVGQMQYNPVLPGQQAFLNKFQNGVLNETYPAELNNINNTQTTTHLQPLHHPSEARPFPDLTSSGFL
NTR1 ag – agonists of human NTR1, primary screen, imaging, U2OS cells, beta-arrestin-GFP, high content; actives 0.17% (n = 330,000); NTR1-U2OS beta-arrestin-GFP spot imaging, agonist mode; activation, % at 20 µM; Neurotensin receptor type 1 (Homo sapiens), P30989; AID 493036, 2011;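 active = activation at or above 40% of the spot to cytoplasm intensity ratio, with at least 20 cells analyzed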;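 note: 0% = DMSO without peptide and 100% = 100 nM NTR1 peptide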
AI-2 QS mod – Vibrio harveyi AI-2 quorum sensing modulators, primary screen, JMH597 strain, luminescence/OD600 ratio; Vibrio harveyi JMH597 AI-2 luminescence/OD600 ratio, 9 h; stronger effect = lower value; strain lacks LuxN and CqsS sensors; 0 = neutral-control median; actives 0.4% (n = 300,000); activity change, % at 7.5 µM; in the data active = activity change below about -75%, passing the limit was not always enough;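 note: luminescence divided by OD600 gain over 9 h not by final OD600 alone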
SUMO Mot1 rescue – yeast Mot1-301 growth rescue at high temperature, primary screen, SUMOylation pathway inhibitor project, S. cerevisiae, ATP luminescence, 38.5C; AID 2716, 2010; S. cerevisiae Mot1-301 growth rescue; percent above DMSO median, 100 means doubled; growth rescue, % at 18.8 µM; actives 1% (n = 320,000);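 active = every valid replicate shows activation above 250% relative to neutral control wells; inactive = the rest, any valid replicate at or below 250%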;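 note: OY570 slx delta 5 strain wells were the positive control but not used for scaling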
H9c2 protect – cardioprotection against H2O2-induced cell death, primary screen, uHTS, H9c2 cells, ATPLite luminescence | H9c2 cardiomyocytes, H2O2 injury protection, 2 h | protection from H2O2 cell death, % at 20 µM | actives 0.63% (n = 360,000) | AID 588492, 2011;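 active = compounds giving at least 50% protection of heart cells from peroxide-induced death in the single-dose screen, raw or plate-pattern-corrected value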;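 note: 0% = DMSO wells with peroxide and 100% = DMSO wells without peroxide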
NR3A LBD binder – binders of NR3A ligand-binding domain, primary screen, biophysical, differential scanning fluorimetry, uHTS; Glutamate receptor ionotropic, NMDA 3A (GRIN3A) ligand-binding domain; NR3A LBD differential scanning fluorimetry, Tm shift; 0% = protein alone, 100% = glycine-bound protein; Tm shift relative to glycine control, % at 25 µM; actives 2.5% (n = 340,000); AID 1259313, 2017;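 active = melting temperature shift of at least 10% of the positive control shift, at one fixed dose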
* marks the source's active call; other numbers are inactive results; . = no result given. This is a sample that favours compounds with a hit; in the whole collection about 6.2% have one here.

SMILES	AHR act	NTR1 ag	AI-2 QS mod	SUMO Mot1 rescue	H9c2 protect	NR3A LBD binder
CCN(CC)S(=O)(=O)c1cccc(C(=O)N/N=C/c2ccccn2)c1	4	2	15	2	51*	-1
N#CCCN/N=C(\Cc1nc2ccccc2[nH]1)c1ccccc1	13	0	0	0	13	-3
CC(=O)c1c(C)n(-c2ccc(Cl)cc2)c2ccc(O)cc12	2	5	18	76	12	-2
O=c1nc2ccc(Cl)cn2c2ccc(S(=O)(=O)N3CCCCC3)cc12	-7	2	15	-22	3	-1
CC1(CCc2ccccc2)NC(=O)N(CC(=O)Nc2ccc(OC(F)F)cc2)C1=O (centres undefined)	3	0	.	7	-1	-7
COc1ccccc1NC(=O)c1cc(Cl)ccc1NC(=O)c1ccco1	63*	4	9	-1	-3	-1
CCOC(=O)c1ccc(N=c2ssnc2Cl)cc1	.	-1	30	.	-11	8
COc1cc(/C=C2/C(=O)NN(c3cccc(Cl)c3)C2=O)cc(OC)c1O	1	0	21	36	12	-3
C=C[C@]1(C)C[C@@H](OC(=O)CSCCN(CC)CC)[C@]2(C)C(C)CC[C@]3(CCC(=O)[C@H]32)[C@@H](C)[C@@H]1O (some centres undefined)	0	1	-52	11	-5	1
Cc1cccc(C)c1Nc1nnc(SCc2nc3ccccc3c(=O)[nH]2)s1	69*	0	32	8	13	32*
Oc1ccc(Br)cc1-c1cc(-c2ccco2)[nH]n1	46	10	24	0	-15	19*
COc1ccc(N(Cc2cc3cc(OC)ccc3[nH]c2=O)C(=O)c2cccnc2)cc1	5	0	.	-13	109*	0
COc1ccc(-c2c(C)nn3c(-c4ccccc4)cc(C)nc23)cc1	7	10	21	3	-11	15*
COc1ccccc1NC(=O)COc1ccc(CO)cc1Cl	10	2	44	-8	-17	11*
COc1ccc(COc2cc(-c3cccc(OC)c3)nc3ccc(NC(=O)c4ccc(Cl)cc4)cc23)cc1	9	0	1	-2	22	10
O=C(C1=C(O)C(=O)N(CCCn2ccnc2)C1c1cccc(Br)c1)c1ccco1 (centres undefined)	33	2	9	0	0	0
CC(OC(=O)Cn1[nH]c(=O)c2ccccc2c1=O)C(=O)Nc1ccc(F)cc1 (centres undefined)	2	0	10	21	62*	2
Cc1cccc2cc(-c3nc4ccc(C(=O)O)cc4[nH]3)c(=O)oc12	3	0	22	16	-18	1
O/N=C\c1ccc2noc(-c3ccc(Cl)cc3)c2c1	3	1	28	-21	1	32*
CCOc1ccc(S(=O)(=O)n2cc(-c3ccccc3)c(N)n2)cc1	26	0	16	-19	-5	-12
Cc1ccccc1-c1ccc2c(c1)O[C@@H](CN(C)C(=O)Nc1ccc(C(F)(F)F)cc1)[C@H](C)CN([C@@H](C)CO)S2(=O)=O	.	.	.	.	-1	.
Nc1c(NCCCN2CCOCC2)c2ccccc2oc1=O	3	-1	19	4	-3	11*
Cc1cc(NC(=O)Nc2ccccc2Cl)no1	22	0	14	-14	-3	-2
CC(C)CCn1c(O)c(N=NC(=O)c2ccco2)c2ccccc21	19	6	20	553*	2	2
Cc1ccc(C(=O)CCC(=O)NCc2ccccc2)cc1	1	0	1	-11	0	51*
SMILES	AHR act	NTR1 ag	AI-2 QS mod	SUMO Mot1 rescue	H9c2 protect	NR3A LBD binder
COCc1nc2sc3c(c2c(=O)[nH]1)CCCC3	-2	1	4	481*	14	-6
CCOC(=O)Cc1cc(-c2ccc(F)cc2)nc2ccc3ccccc3c12	61*	.	-3	10	-3	2
N#Cc1cn(CCOc2ccccc2F)c2ccccc12	49*	2	6	-11	-8	-12
CCOc1cc(/C=C2/C(=O)ON=C2C)cc(Br)c1O	0	3	15	7	7	21*
CC(C)[C@H](NC(=O)[C@@H]1Cc2c([nH]c3ccccc23)C2c3ccccc3C(=O)N21)C(=O)N1CCC[C@@H]1C(=O)O (some centres undefined)	11	0	6	19	2	-4
CN1C(=O)C2(N=c3ccccc3=N2)c2ccccc21	51*	1	39	4	11	-1
COCCC1CCCCN1C(=O)c1cccc(OC2CCN(S(C)(=O)=O)CC2)c1 (centres undefined)	.	1	24	-5	6	3
CCOc1nc(-c2ccc(Cl)cc2)nc2ccccc12	62*	9	13	-4	3	3
CC(/C=N/NC(=O)c1cc(C(C)C)[nH]n1)=C\c1ccccc1	16	-3	11	-15	0	-7
O=C(C(=O)N1CCCc2ccccc21)c1c[nH]c2ccccc12	50*	2	21	26	1	0
O=C(N/N=C/c1ccc2c(c1)OCO2)c1cccnc1	55*	0	5	-9	3	2
COc1ccc(/C=C2\CCCC3C2=NN(C(=O)c2ccco2)C3c2ccc(OC)c(OC)c2)cc1OC (centres undefined)	4	2	9	3	8	-3
COc1cc(CN2C[C@@H](CO)O[C@@H](n3cnc4c(NCC(C)C)ncnc43)C2)cc(OC)c1OC	.	.	.	.	4	.
Cc1cccc(N(O)C(=O)Nc2cccc(Cl)c2)c1	.	0	-27	-6	-2	-6
CC1CN(C2CCCCC2)C(=O)NC1=O (centres undefined)	.	.	.	.	4	-2
C=CCn1nnnc1SCC(=O)Nc1cccc(C(F)(F)F)c1	39	3	0	6	6	16*
COc1ccc(-n2nnnc2SCC(=O)c2ccc(O)c(O)c2)cc1	1	0	-4	13	60*	-5
